In the library only some 9.3% were active in any assay of this set; here they are far more common.
Sm TGR inh – inhibitors of Schistosoma mansoni thioredoxin glutathione reductase; purified TGR, DTNB reduction, TNB absorbance 405 nm; Potency, µM (highest dose often 114 µM), without a hit: at the top dose activity change, negative = inhibition, most hits filed as inhibitors; AID 485364; actives 3% (n = 360,000); Q962Y6; also: potency is read from the fitted curve at half-maximal effect; nearly all actives have a fitted effect of over 60% in size
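Kinetic colorimetric format: TGR-catalysed, NADPH-driven DTNB reduction monitored via TNB absorbance. Enzyme dispensed at 20 nM; compound exposure 15 min at room temperature before reaction start.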
FMDV inh – blocks foot and mouth disease virus. Potency, µM (series often up to 57.9 µM), for the others: top-dose activity change, negative = inhibition, hits mostly inhibitors. actives 1.2% (n = 410,000). FMDV antiviral cell-based qHTS. AID 1159524; calls by dose curve; tested in HEK293T cells; also: read-out not given here; potency is read from the fitted curve at half-maximal effect; nearly all actives have a fitted effect of over 45% in size
HCMV inh – blocks human cytomegalovirus replication; HFF cells, HCMV-luciferase reporter, 72 h; active compounds read low; activity change, negative = inhibition, % at 57.5 µM; actives 4.5% (n = 410,000); AID 1259415; in the data active = activity change below about -60%; inconclusive = no clear call, values can overlap the other calls; inactive = above about -39%
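Two-dose cell screen: HFF monolayers treated with compounds and infected with luciferase-expressing HCMV at 1 PFU/cell, 72 h at 37C, then lysed for luciferase measurement.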
Vaccinia Venus – inhibitors of vaccinia virus (Venus reporter); Potency, µM (highest dose often 36.5 µM), inactives show at the highest dose activity change, negative = inhibition, actives largely listed as inhibitors; AID 720580; actives 0.46% (n = 330,000); Vaccinia virus Venus reporter expression, fluorescence; calls by dose curve; tested in A549 cells; also: potency is read from the fitted curve at half-maximal effect; nearly all actives have a fitted effect of over 30% in size
HCV inh – inhibitors of hepatitis C virus infection. actives 3.4% (n = 340,000). Potency, µM (titrated, usually from 41.8 µM), for the others: at the top dose activity change, negative = inhibition, hits mostly inhibitors. Huh7.5.1 HCVcc-Cre infection, luciferase reporter, 44 h; also: potency is read from the fitted curve at half-maximal effect
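Infectious HCVcc-Cre (~0.5 moi) was added to cells just after compound, with cells seeded 4 h earlier at 1,000 per well. Luciferase activity after 44 h culture reported infection; substrate was incubated 15 min at room temperature before reading.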
VACV mCherry inh – inhibitors of vaccinia virus infection (mCherry reporter signal); Vaccinia virus mCherry reporter infection, fluorescence; Potency, µM (top dose mostly 36.5 µM), inactives show top-dose activity change, negative = inhibition, most hits filed as inhibitors; actives 0.63% (n = 310,000); AID 720579; calls by dose curve; tested in A549 cells; also: potency is read from the fitted curve at half-maximal effect; nearly all actives have a fitted effect of over 35% in size
* = called active by the depositor; i = inactive; u = inconclusive; x = no result given; ! = not confirmed by another sample; [ ] = dose if it differs, or a comment. Unless noted, calls follow the shape of the dose curve; as a rule, active = well fitted curve in the direction sought with a large enough effect; inconclusive = small, poorly fitted or top-dose-only effect, or another doubt; inactive = no such curve, though single readings can be large; an effect the other way counts as inactive or inconclusive. % is scaled to controls: 0 for no effect and ±100 for the full control effect.

SMILES	Sm TGR inh	FMDV inh	HCMV inh	Vaccinia Venus	HCV inh	VACV mCherry inh
O=C(N=C1SC2CS(=O)(=O)CC2N1c1ccc(Cl)cc1Cl)C1CC1 (configuration not stated)	-7.4%	0.4%	-6.2	x	15.8%	x
COC(=O)c1ccc(Nc2nc(-c3ccc(C)cc3)nc3ccccc23)cc1	16.8%	12.0%	-20.6	-17.7%	x	-19.4%
COc1ccc(-c2nc3cc(C)ccc3cc2CN(C(=O)c2csc(C)n2)C2CC2)cc1OC	x	-8.0%	x	-1.8%	x	-7.0%
Cc1cc(S(=O)(=O)NCc2cccnc2)ccc1F	7.4%	17.1%	-9.2	-9.3%	8.6%	i
O=C(c1ccccc1Cc1ccccc1)N1CCN(S(=O)(=O)c2ccccc2Br)CC1	-0.5%	u	-72.3*	-24.7%	u	u
CN(CCCn1cnc2c(OCc3ccccc3)ncnc21)CCc1ccccn1	x	3.6%	5.2	0.0%	21.8%	-5.7%
CC1CN(C(=O)/C=C/c2ccc([N+](=O)[O-])s2)CC(C)O1 (configuration not stated)	20µM*	12.6%	-67.6*	u	u	u
COc1ccc(NC(=O)c2ccc3c(c2)S(=O)(=O)c2ccccc2C3=O)cc1	x	-16.6%	-62.8*	3.2%	2.7%	-12.5%
Cc1ccc(NC(=O)Cn2c(=O)n(Cc3ccco3)c(=N)c3c4c(sc32)COC(C)(C)C4)cc1	-19.9%	-5.2%	-17.6	-16.4%	3.16µM*	x
Cc1cc(-c2nc3cccnc3s2)ccc1NS(=O)(=O)c1ccc2c(c1)OCCO2	-4.3%	67.1%	14.8	-18.4%	8.4%	i
CCNC(=O)c1cc2c(=O)n3cccc(C)c3nc2n(CCc2ccccc2)c1=N	-9.2%	-22.2%	-102.9*	-5.2%	u	-7.0%
CC(=O)NC(c1cccs1)c1cc(F)c2cccnc2c1O (configuration not stated)	50.1µM*!	-22.1%	-100.2*	x	x	x
COc1cc(/C=C/C(=O)OCC(=O)N2CCC(Cc3ccccc3)CC2)ccc1O	-1.3%	31.6µM*	-18.2	-13.6%	u	i
O=[N+]([O-])c1ccc2c(c1)nnn2-c1ccccc1	-3.9%	12.8%	16.2	-14.0%	-5.5%	-13.0%
COc1cc2c(cc1OC)C1(Nc3c-2c(C)nn3-c2ccccc2)C(=O)Nc2ccccc21 (configuration not stated)	-13.7%	-19.5%	-21.1	u	-26.5%	-21.6%[1.46 µM]
CCC(=O)N(CC)C1=C(O)c2ccccc2C(=O)C1=O	0.282µM*	-24.2%	-105.3*	-5.1%	u	-18.2%
CCOC(=O)C1(Cc2ccccc2)CCN(Cc2cccc3c2OCO3)CC1	x	-11.5%	u	-9.7%	-32.6%	-13.5%
COc1ccc2c(c1)oc(=O)c1c3ccccc3[nH]c21	x	0.2%	-21.4	x	3.55µM*	x
CC(=O)Nc1cccc(NS(=O)(=O)c2c(C)noc2C)c1	x	-8.7%	-30.0	u	21.4%	6.31µM*
Cc1ccc(S(=O)(=O)NCC23C=CC(O2)C2C(=O)N(c4ccccc4)C(=O)C23)cc1 (configuration not stated)	3.16µM*	-4.7%	23.2	-11.8%	-6.3%	x
N#Cc1c(-n2ncnc2-c2ccccc2Cl)sc2c1CCCCC2	-4.7%	-27.1%	-0.2	9.0%	x	-2.1%
O[C@H]1CN(CC2CCCCC2)[C@@H](c2ccc(Cl)cc2)C[C@@H]1n1cc(C2CC2)nn1	x	u	-70.9*	u	x	-27.1%
CCCOC(=O)C(C)n1cnc2scc(-c3ccc(C)cc3)c2c1=O (configuration not stated)	-4.7%	-4.4%	5.4	x	22.4µM*	x
Cc1cc(NC(=O)CCC(=O)N(CC(=O)NC2CCCC2)Cc2ccccc2Cl)no1	7.6%	-17.5%	-13.0	-8.5%	-2.8%	i
COc1ccc(OC)c(CNC(=O)c2nn(C)c3c2CS(=O)(=O)c2ccccc2-3)c1	-4.1%	-19.7%	-29.2	-6.8%	-18.5%	-7.9%
COCCNC(=O)C1(C)CCCN(C(=O)c2c(F)ccc(C)c2F)C1 (configuration not stated)	x	-16.3%	-63.6*	-8.0%	x	i
CCCCN(C)CC(O)Cn1cc(/C=C/C(=O)c2ccc(Br)cc2)c2ccccc21 (configuration not stated)	-4.1%	-19.1%	-107.0*	-18.0%	x	-5.4%
O=CNc1cc(-c2ccccc2Oc2ccccc2)cn2c(-c3ccc(F)cc3)cnc12	x	-4.0%	111.9	-12.2%	x	2.7%
CCOC(=O)C1(CCc2ccccc2)CCN(Cc2ccc(OC)cc2)CC1	6.3%	-8.2%	7.7	0.9%	18.8%	i
O=C1CC(c2ccco2)=Nc2ccccc2N1	44.7µM*	x	-15.9	-0.7%	7.8%	i

Compound activity: PubChem, National Center for Advancing Translational Sciences (NCATS)
